Assay results published in PubChem BioAssay (NCI).
This is part of a sample that, as a whole, favours compounds with a hit. Of some 83,000 tested, about 20% had one in any assay.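 Testing used 96-well plates and a 48-hour single-concentration exposure. Example: -40 means 40% of the starting cells died.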 A number with no mark means an inactive call. The source made the active and inactive calls. Rule for the calls: active = growth percent below 10; inactive = the rest.

Test system: HL-60(TB) leukemia
Experiment: NCI-60 one-dose screen, 48 h (100 = growth as untreated, 0 = no growth, -100 = all killed)
Details: 10 µM unless noted

SMILES | growth
CC1(C)C(=O)/C(=C\c2ccco2)C[C@]2(C)[C@H]3CC[C@@H]4[C@@H](C(=O)/C=C/c5ccco5)CC[C@@]4(C)[C@]3(C)CC[C@@H]12 | 81.6%
O=c1cc(N2CCOCC2)oc2c(-c3ccc4c(c3)OCCO4)csc12 | 4.41% (active)
O=C1OC(c2ccccc2)=N/C1=C\c1ccc([N+](=O)[O-])cc1 | 119%
S=c1n(CNc2ccc(Cl)nn2)nc(-c2cc(Cl)cc(Cl)c2Cl)n1/N=C/c1ccc(Cl)cc1 | 3.47% (active)
COC(=O)C(Cc1ccccc1)NC(=O)c1ccc(NC(=O)c2[nH]c(C)c(Cl)c2Cl)c(OC(C)C)c1 (stereo not given) | 99.7%
COc1cc2c(cc1-c1c(C)noc1C)ncc1nc(C3CCC(F)(F)CC3)n([C@H](C)COC(F)F)c12 | 23.5%
CCCCOc1c(N)cc(Cl)cc1C(=O)OCCN(CC)CC | 51%
CCCOc1ccc2c(c1)CC[C@@H]1[C@@H]2CC[C@@]2(C)[C@H]1CC[C@]2(C)O | 78.8%
Oc1ccc(C(c2ccc(O)cc2)C(Cl)(Cl)Cl)cc1 | 68.1%
COC(=O)[C@H](C)NC(=O)NC(=O)NC(=O)CI | -51% (active)
Cn1ccc(Nc2nccc(Oc3ccc(C(=O)Nc4cccc(F)c4)c(Cl)c3)n2)c1 | 95.4%
Cc1ccc(C2CCCCC2)cc1Br | 97%
COc1cc2ncnc(Nc3ccc(S(=O)(=O)Nc4cc(C)on4)cc3)c2cc1OCCCN1CCN(c2ccc(F)cc2)CC1 | 112%
O=C(N/N=C/c1ccc(O)cc1O)c1cccc(Nc2ccnc(C(F)(F)F)c2)c1 | 8.21% (active)
O=C(Cc1ccccc1)NNc1nc(Cl)nc(N2CCN(C(c3ccccc3)c3ccccc3)CC2)n1 | 58.2%
COC(=O)c1nc(-c2ccccc2)oc1S(=O)(=O)NCC(c1ccc(Cl)cc1)N1CCOCC1 (stereo not given) | 4.12% (active)
CC(=O)OC/C(C)=C\CC(C)COC(C)=O (stereo not given) | 101%
COc1ccc(/C(C)=C(/c2ccc(OCCCN(C)C)cc2)c2ccc(OC(=O)c3ccccc3)cc2)cc1 | 62.8%
Cc1ccc(C(=O)/C(=C/c2ccc([N+](=O)[O-])cc2)SCc2ccc(Cl)cc2)cc1 | 58%
COc1cc(C2CC(=O)Nc3c2ccc2ccccc32)cc(Br)c1OC (stereo not given) | -15.2% (active)

SMILES | growth
NC(=S)N/N=C\c1nccc2c(C(F)(F)C(F)(F)C(F)(F)F)cccc12 | -49.4% (active)
NC(=S)N/N=C/C(=O)O | 87.8%
Cc1cc(C)c(N)c(S(=O)(=O)O)c1 | 106%
CC(O)CCC(C)[N+](=O)[O-] (stereo not given) | 96.9%
Cc1[nH]c(-c2nc3ccccc3[nH]2)c(C)c1C(=O)N1CCc2sccc2C1 | 99.3%
Cc1cc(NC(=O)CNc2nc(Oc3ccc(F)cc3)nc(-c3ccc(F)cc3)n2)ccc1Cl | 96.4%
O=C(CSCC(=O)N/N=C/c1ccccc1O)N/N=C\c1ccccc1O | -32.8% (active)
CCOC(=O)C(CCCCC(NC(C)=O)(C(=O)OCC)C(=O)OCC)(NC(C)=O)C(=O)OCC | 104%
COc1ccc(C(=O)CSc2nccc(Nc3ccc(C(=O)O)cc3)n2)cc1 | 99.5%
COc1cccc(-c2nc(-c3ccc(NC(=O)C(C)C)cc3)[nH]c2-c2ccnc(Br)c2)c1 | -23.4% (active)
Oc1ccc([S+](c2ccc(O)cc2)c2ccc(O)cc2)cc1 | 110%
COc1ccccc1S(=O)(=O)Nc1ccc2c3c(cc(-c4ccoc4)nc13)C(=O)N2C | 8.91% (active)
Cc1cc([C@@H](C)Nc2ccccc2C(=O)O)c2nc(N3CCOCC3)cc(=O)n2c1 | 26.7%
CCOC(=O)C(=Cc1ccccc1[N+](=O)[O-])C(=O)OCC | -26.5% (active)
O=[N+]([O-])c1ccc(N2CCN=N2)cc1 | 84.4%
COc1ccc(C(=O)C2CC2c2ccc(Cl)cc2)cc1 (stereo not given) | 14.1%
c1ccn2nnnc2c1 | 116%
COc1cc(C2CC(c3ccc(Nc4ccnc5cc(Cl)ccc45)cc3)=NN2C=O)cc(OC)c1OC (stereo not given) | 19.7%
Nc1ncnc(Nc2ccccc2)n1 | 107%
O=C(CN1C(=O)/C(=C/c2ccco2)SC1=S)NCCc1c[nH]c2ccc(F)cc12 | 95.9%
